In PubChem BioAssay:

These compounds were tested on Plasmodium falciparum Sir2 (PF13_0152, Sir2A) (assay: Plasmodium falciparum Sir2A binding compounds – biochemical, small-molecule microarray, 635 nm fluorescence, primary screen (AID 1098;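 further: score merges spot fluorescence intensity with its signal-to-noise ratio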)). Conditions: fluorescence 635 nm, higher = more signal.

**Q.** How did the composite z-score turn out when `CO[C@H]1COC(=O)[C@@H](C)COC(=O)[C@H](Cc2ccccc2)NC(=O)CC=C[C@H]1C` was run?
**A.** 0.7

**Q.** Which composite z-score does the source give for `C=CCC(OC(C)=O)[C@@H]1[C@@H](N(Cc2cccc3ccccc23)C(=O)c2ccc(C)cc2)c2cc(OCCCO)ccc2N1C(=O)c1ccc(-c2ccccc2)cc1` (stereo partly specified) here?
**A.** 0.451

**Q.** Which composite z-score does the source give for `CC(C)[C@H]1NC(=O)[C@@]23C(=O)N[C@@H](Cc4ccccc4)C2[C@H](C)[C@@]2(C)O[C@H]2C3/C=C/C/C=C\CNC(=O)[C@H](C)NC1=O` (stereo partly specified) here?
**A.** -0.949

**Q.** How did the composite z-score turn out when `CO[C@H]1COC(=O)[C@@H](Cc2ccccc2)NC(=O)[C@@H](C)COC(=O)CC=C[C@@H]1C` was run?
**A.** 0.318

**Q.** Which composite z-score does the source give for `CN1CCC(CCCO)=CC1C1CC1` (stereo unspecified) here?
**A.** 0.537

**Q.** `CC(C)[Si]1(C(C)C)OCc2cc(C3CC3)nc(-c3ccccc3)c21` was tested. Which composite z-score did it give?
**A.** 0.0305

**Q.** Which composite z-score does the source give for `O=C1c2ccccc2[C@](Cc2ccccc2I)(C(=O)O)[C@H](c2ccc(CO)cc2)N1C1CCCCC1` here?
**A.** 1.31

**Q.** With `C[C@@H]1NC(=O)CC=C[C@@H](C)[C@@H]2C=C[C@H](O)[C@@H](COC(=O)[C@H](C)NC(=O)CC=C[C@@H](C)[C@@H]3C=C[C@H](O)[C@@H](COC1=O)O3)O2` as the compound, how does the composite z-score read?
**A.** 0.231

**Q.** How did the composite z-score turn out when `C=CCc1cccc([C@@H]2[C@@H](C)CC[C@H]3C(=O)N4[C@H](c5cccc(CC=C)c5)[C@@H](C)CC[C@H]4C(=O)N23)c1` was run?
**A.** 0.725

**Q.** For `C=CC[C@@]12N=C(c3ccc(OCCCO)cc3)O[C@@H]1c1ccccc1CN(Cc1ccccc1)C2=O`, which composite z-score is on record?
**A.** 1.67

**Q.** For `COc1ccc([C@H]2C[C@H]3C(Br)=C[C@]2(OC)C(=O)[C@]32CO2)cc1`, which composite z-score is on record?
**A.** 0.488

**Q.** For `C=CCOC(=O)[C@@H]1[C@H]2C(=O)O[C@H](c3ccccc3)[C@H](c3ccccc3)N2[C@H](c2ccc(OCCOC(=O)[C@H]3C[C@H]4C(=O)N5CCC[C@H]5C(=O)N4[C@H]3c3ccc(O)cc3)cc2)[C@@]12C(=O)Nc1ccccc12`, which composite z-score is on record?
**A.** 1.04

**Q.** For `CC(=O)NCCCC[C@@H]1NC(=O)[C@@H]2C[C@H](C(=O)NCc3ccc(F)cc3)[C@H](c3cccc(OCCO)c3)N2C1=O`, which composite z-score is on record?
**A.** 1.02

**Q.** `O=C(CS)NCCCCCNC(=O)[C@H]1C[C@H]2C(=O)N3CCC[C@H]3C(=O)N2[C@H]1c1ccc(O)cc1` was tested. Which composite z-score did it give?
**A.** 0.203

**Q.** Which composite z-score does the source give for `C=C(COC)/C(=C/C[C@H](OC(C)=O)c1ccc(OCCO)cc1)c1cnc2ccccc2c1` here?
**A.** -0.407

**Q.** `COc1cc([C@@H]2N[C@H](C(=O)O)Cc3c2[nH]c2ccccc32)cc(OC)c1OC` was tested. Which composite z-score did it give?
**A.** 0.175

**Q.** How did the composite z-score turn out when `C=CC[C@@]1(C(=O)N2CCOCC2)N=C(c2ccc(OCCCO)cc2)O[C@@H]1c1ccccc1` was run?
**A.** -0.406

**Q.** For `COCCOC(=O)N1C(=O)[C@@]2(c3cc(C#CC4=CCCCC4)ccc31)[C@H](c1ccc(O)cc1)N1[C@H](c3ccccc3)[C@H](c3ccccc3)OC(=O)[C@H]1[C@@H]2C(=O)N1CCCCCCC1`, which composite z-score is on record?
**A.** 0.84

**Q.** With `COCCOC(=O)N1C(=O)[C@@]2(c3cc(C#CC4=CCCCC4)ccc31)[C@H](C(=O)NC[C@H](O)c1ccccc1)[C@H]1C(=O)O[C@H](c3ccccc3)[C@H](c3ccccc3)N1[C@@H]2c1ccccc1OCCO` as the compound, how does the composite z-score read?
**A.** 1.28

**Q.** For `C=CC[C@]1(C(=O)NCC(O)CO)N=C(c2ccc(OCCCO)cc2)O[C@H]1c1ccccc1` (stereo partly specified), which composite z-score is on record?
**A.** 1.23

**Q.** How did the composite z-score turn out when `C=CCC(OC(C)=O)[C@@H]1[C@@H](N(Cc2cc3ccccc3o2)C(=O)c2ccc(C)cc2)c2cc(OCCCO)ccc2N1C(=O)c1ccc2ccccc2n1` (stereo partly specified) was run?
**A.** -0.222

**Q.** For `CC(C)NC(=O)[C@@]1(Cc2ccccc2I)c2ccccc2C(=O)N(C2CCCCC2)[C@H]1c1ccc(CO)cc1`, which composite z-score is on record?
**A.** 1.02

**Q.** For `C=C[C@H](OC)[C@@H](OC(=O)Nc1ccc(SC)cc1)c1ccc(OC)c(O)c1`, which composite z-score is on record?
**A.** 0.0729

**Q.** With `CCc1cccc(NC(=O)O[C@H]2[C@H](OC(=O)Nc3ccccc3)[C@@H](OC(=O)Nc3ccccc3)[C@@H](OC)O[C@@H]2CO)c1` as the compound, how does the composite z-score read?
**A.** 1.35

**Q.** `COCCOC(=O)N1C(=O)[C@@]2(c3cc(C#CCC(C(=O)OC)C(=O)OC)ccc31)[C@H](C(=O)N1CCN(c3ncccn3)CC1)[C@H]1C(=O)O[C@H](c3ccccc3)[C@H](c3ccccc3)N1[C@@H]2c1ccc(O)cc1` was tested. Which composite z-score did it give?
**A.** 1.25

**Q.** How did the composite z-score turn out when `COc1ccc(-c2cc3c(c(-c4ccccc4)n2)[Si](C(C)C)(C(C)C)O[C@H]3c2ccccc2)cn1` was run?
**A.** -0.309

**Q.** With `CCC(=O)[C@]12O[C@@]3([C@@H]4C(=O)OCC[C@@H]41)N(Cc1ccccc1)C(C)=C(C(=O)OC)[C@@H](c1ccccc1)N3C2=O` as the compound, how does the composite z-score read?
**A.** 0.401

**Q.** How did the composite z-score turn out when `CO[C@@H]1COC(=O)[C@H](C)NC(=O)CC=C[C@@H](C)[C@H](NS(=O)(=O)c2ccc(C)cc2)COC(=O)CC=C[C@@H]1C` was run?
**A.** -0.876

**Q.** With `CC(=O)Nc1ccc([C@H]2[C@H](C)CC[C@H]3C(=O)N4[C@@H](CC[C@@H](C)[C@@H]4c4ccc(NC(C)=O)cc4)C(=O)N32)cc1` as the compound, how does the composite z-score read?
**A.** 0.75

**Q.** Which composite z-score does the source give for `C=CCN(C(=O)C1N(c2ccc(CCO)cc2)C(=O)C2C(C(=O)O)C3C=CC21O3)C(C)(C)C` (stereo unspecified) here?
**A.** 1.86

**Q.** For `CO[C@H]1COC(=O)[C@H](C)NC(=O)CC=C[C@@H](C)[C@H](NS(=O)(=O)c2ccc(C)cc2)COC(=O)[C@@H](OCc2ccccc2)C=C[C@@H]1C`, which composite z-score is on record?
**A.** -0.189

**Q.** With `COCCCNC(=O)[C@@]1(Sc2ccc(C)cc2)CC(=O)N(Cc2cc(C(F)(F)F)cc(C(F)(F)F)c2)[C@@H]1c1ccc(CO)cc1I` as the compound, how does the composite z-score read?
**A.** 1.84

**Q.** `CO[C@H]1COC(=O)CC=C[C@H](C)[C@@H](OC)COC(=O)[C@H](Cc2ccccc2)NC(=O)CC=C[C@@H]1C` was tested. Which composite z-score did it give?
**A.** 1.49

**Q.** `COCCOC(=O)N1C(=O)[C@@]2(c3cc(C#CCCO)ccc31)[C@H](C(=O)N1CCCCCCC1)[C@H]1C(=O)O[C@H](c3ccccc3)[C@H](c3ccccc3)N1[C@@H]2c1ccc(O)cc1` was tested. Which composite z-score did it give?
**A.** 1.46

**Q.** For `Cc1ccc(N2C(=O)c3ccccc3[C@@H](C(=O)NCc3ccccc3)[C@@H]2c2ccc(CO)cc2)nc1`, which composite z-score is on record?
**A.** -0.566

**Q.** `O=C1C2C=CC(C(O)C(c3ccccc3)c3ccccc3)N(Nc3ccc([N+](=O)[O-])cc3)C2C(=O)N1c1ccccc1` (stereo unspecified) was tested. Which composite z-score did it give?
**A.** 0.375
